Experimental data taken from PubChem BioAssay (Tox21).
Where “and” joins values, the source holds several entries; their conditions need not be identical. Identical values can stand only once. Results filed as inconclusive are left out. Where a call stands in place of a potency, no number is given. Calls of active or inactive are those of the source. Unless noted, calls follow the shape of the dose curve; as a rule, active = well fitted curve in the direction sought with a large enough effect in the repeat runs; inconclusive = weak or mixed curves; inactive = no such curve, though single readings can be large; an effect the other way counts as inactive or inconclusive.

Legend:
[1] = qHTS assay to identify small molecule agonists of the vitamin D receptor (VDR) signaling pathway - cell viability counter screen (AID 743224); also: nearly all actives have a fitted effect of over 50% in size; also: potency is read from the fitted curve at half-maximal effect
How it was run: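 VDR-bla cells were preincubated 4 h at 37C/5% CO2, then exposed to compounds for 16 h. After the 2 h room-temperature bla FRET read, CellTiter-Glo was added to the same wells and luminescence read after 30 min.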

[2] = qHTS assay to identify small molecule antagonists of the vitamin D receptor (VDR) signaling pathway - cell viability counter screen (AID 743225); also: nearly all actives have a fitted effect of over 50% in size; also: potency is read from the fitted curve at half-maximal effect
How it was run: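 Luminescent cell viability (CellTiter-Glo) in VDR-bla HEK 293T cells after 16 h compound exposure at 37C in the presence of 3 nM final 1-alpha,25-dihydroxy vitamin D3.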

[3] = qHTS assay to identify small molecule agonists of the NFkB signaling pathway (AID 1159509; active = well fitted curve in the direction sought with a large enough effect in the signal ratio in the repeat runs, not every such curve was filed as active; the % refers to the signal ratio)
How it was run: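 After overnight attachment, reporter cells received test compounds, DMSO or positive controls and were incubated 5 hr at 37 C. FRET substrate was then added for 1.5 hr at room temperature before dual-emission fluorescence reading.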

[4] = qHTS assay to identify small molecule antagonists of the retinoid-related orphan receptor gamma (ROR-gamma) signaling pathway - cell viability counter screen (AID 1159520); also: nearly all actives have a fitted effect of over 50% in size; also: potency is read from the fitted curve at half-maximal effect
How it was run: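 Tet-on ROR gamma CHO cells (1,000/well) were plated 4 hr, given compounds in DMSO for 2 hr at 37 C, then induced with 1 uM final doxycycline for 16 hr. Viability was read as ATP by CellTiter-Glo luminescence after 30 min.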

[5] = molecular target: Nuclear receptor ROR-gamma (Homo sapiens) (UniProt P51449); assay: qHTS assay to identify small molecule antagonists of the retinoid-related orphan receptor gamma (ROR-gamma) signaling pathway (AID 1159521; also: nearly all actives have a fitted effect of over 50% in size; also: potency is read from the fitted curve at half-maximal effect)
How it was run: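 CHO cells expressing RORγ under a TET-on promoter, luciferase under RORE control. Dox 1 uM final, 16 h; compounds added 2 h prior. Luminescence decrease measured.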

[6] = qHTS assay to identify small molecule agonists of the AP-1 signaling pathway - cell viability counter screen (AID 1159525; calls by dose curve; also: nearly all actives have a fitted effect of over 55% in size; also: potency is read from the fitted curve at half-maximal effect)
How it was run: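 ME-180 AP-1-bla, 2500 cells/well, Opti-MEM + 0.5% dialyzed FBS; overnight 37 °C; cpd 15-pt titration, 5 h 37 °C; CellTiter-Glo 30 min RT; luminescence read; normalised to TOAB and DMSO controls.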

[7] = qHTS assay to identify small molecule agonists of the AP-1 signaling pathway (AID 1159526; calls by dose curve)
[8] = molecular target: Retinoic acid receptor RXR-alpha (Homo sapiens) (UniProt P19793); assay: qHTS assay to identify small molecule agonists of the RXR signaling pathway (AID 1159527; calls by dose curve; also: nearly all actives have a fitted effect of over 35% in size)
How it was run: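 Beta-lactamase reporter assay, agonist format. Engineered HEK 293T line, charcoal-stripped FBS at 2%, overnight (16 hr) exposure, fluorescence at 460 and 530 nm after 405 nm excitation.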

[9] = qHTS assay to identify small molecule agonists of the RXR signaling pathway - cell viability counter screen (AID 1159529); also: nearly all actives have a fitted effect of over 50% in size; also: potency is read from the fitted curve at half-maximal effect
How it was run: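 Same-well viability check after the LiveBLAzer FRET read: CellTiter-Glo added, luminescence measured after 30 min at room temperature. Reporter HEK 293T cells had been treated with compounds for 16 hr following a 5 hr preincubation.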

[10] = qHTS assay to identify small molecule antagonists of the retinoid acid receptor (RAR) signaling pathway - cell viability counter screen (AID 1159551); also: nearly all actives have a fitted effect of over 35% in size; also: potency is read from the fitted curve at half-maximal effect
How it was run: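 C3RL4 cells were seeded overnight at 37 C, then treated with compounds plus 1 uM (final) retinol for 6 h at 37 C. Viability was read as ATP by CellTiter-Glo luminescence after 30 min at room temperature.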

[11] = qHTS assay to identify small molecule antagonists of the retinoic acid receptor (RAR) signaling pathway (AID 1159552; also: nearly all actives have a fitted effect of over 50% in size; also: potency is read from the fitted curve at half-maximal effect)
How it was run: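 Readout: luciferase luminescence, 30 min post-reagent at RT. Setup: C3RL4 RARE reporter cells, compounds plus retinol 1 uM final, 6 hr incubation at 37 C and 5% CO2.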

[12] = qHTS assay to identify small molecule agonists of the retinoic acid receptor (RAR) signaling pathway (AID 1159553); settings: C3RL4 RARE luciferase reporter, agonist, 6 h; activation: at 73.3 µM (top of the series); also: potency is read from the fitted curve at half-maximal effect
How it was run: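 C3RL4 cells carrying a RARE luciferase reporter were plated overnight at 37 C, then exposed to compounds in DMSO for 6 hr at 37 C and 5% CO2. Luminescence was read 30 min after luciferase reagent addition at room temperature.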

[13] = qHTS assay to identify small molecule agonists of the endoplasmic reticulum stress response signaling pathway - cell viability counter screen (AID 1159517; calls by dose curve)
How it was run: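 Luminescence readout: CellTiter-Glo, 30 min RT, same wells as the ESRE-bla reporter read. HeLa ESRE-bla, 1,500 cells/well, o/n 37 C; cpd 5 hr 37 C/5% CO2.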

[14] = qHTS assay to identify small molecule antagonists of the estrogen related receptor (ERR) signaling pathway - cell viability counter screen (AID 1224818);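 also: viability measured after 17.5 h of compound exposure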
How it was run: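 ERR reporter cells plated 6 h at 37 C/5% CO2, then compounds in DMSO pin-transferred and incubated 17.5 h at 37 C. Viability read as CellTiter-Fluor fluorescence after 30 min at 37 C.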

[15] = qHTS assay to identify small molecule agonists of the estrogen related receptor (ERR) signaling pathway (AID 1224820)
How it was run: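 Quantitative HTS of the LOPAC library used NTP ERR reporter cells treated 18 h at 37 C. Signal is luminescence after One-Glo addition and a 30 min room-temperature incubation.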

[16] = tested on: estrogen-related receptor alpha (ERRalpha) with PGC-1alpha coactivator, human; assay: qHTS assay to identify small molecule antagonists of the estrogen related receptor signaling pathway with the pleiotropic PPARgamma coactivator (PGC) (AID 1224821; calls by dose curve)
How it was run: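 Quantitative HTS for antagonism: PGC/ERR cells received compounds after 6 h attachment and were incubated 18 h at 37 C, with luminescence (One-Glo) as the endpoint.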

[17] = qHTS assay to identify small molecule antagonists of the estrogen related receptor (ERR) signaling pathway (AID 1224819)
How it was run: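 ERR reporter cells were plated at 2,000 cells/well and left 6 h at 37 C/5% CO2 before pin-tool transfer of compounds in DMSO. After 18 h at 37 C, One-Glo was added and luminescence was read 30 min later at room temperature.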

[18] = qHTS assay to identify small molecule antagonists of the estrogen related receptor signaling pathway with the pleiotropic PPARgamma coactivator (PGC) cell viability counter screen (AID 1224822)
How it was run: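 PGC/ERR cells were seeded at 2,000 cells/well, rested 6 h at 37 C/5% CO2, then given compounds in DMSO by pin tool and incubated 17.5 h at 37 C. Viability came from CellTiter-Fluor fluorescence after 30 min.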

Sequence of Retinoic acid receptor RXR-alpha (Homo sapiens) (P19793 whole entry, looked up): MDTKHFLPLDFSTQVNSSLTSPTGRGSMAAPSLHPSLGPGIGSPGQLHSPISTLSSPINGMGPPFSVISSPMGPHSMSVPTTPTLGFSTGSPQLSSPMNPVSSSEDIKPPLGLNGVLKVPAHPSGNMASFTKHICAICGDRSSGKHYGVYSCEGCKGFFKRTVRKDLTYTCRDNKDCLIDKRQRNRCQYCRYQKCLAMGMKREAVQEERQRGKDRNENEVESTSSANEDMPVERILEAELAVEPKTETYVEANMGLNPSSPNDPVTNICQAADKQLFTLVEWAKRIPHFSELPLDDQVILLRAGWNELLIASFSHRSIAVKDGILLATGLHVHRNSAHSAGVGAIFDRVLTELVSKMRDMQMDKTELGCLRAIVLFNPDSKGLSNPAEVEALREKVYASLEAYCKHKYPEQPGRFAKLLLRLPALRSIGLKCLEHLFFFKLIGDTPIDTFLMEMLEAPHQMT

SMILES | Potency [1] | Potency [2] | Potency [3] | Potency [4] | Potency [5] | Potency [6] | Potency [7] | Potency [8] | Potency [9] | Potency [10] | Potency [11] | Potency [12] | Potency [13] | outcome [14] | outcome [15] | outcome [16] | outcome [17] | outcome [18]
CCCCCCCCN | inactive | inactive | inactive | inactive | inactive | inactive | inactive | inactive | inactive | inactive | inactive | inactive |  |  |  |  |  | 
COC(=O)C1=C(C)NC(C)=C(C(=O)O[C@@H]2CCCN(Cc3ccccc3)C2)[C@@H]1c1cccc([N+](=O)[O-])c1 | inactive | inactive | inactive | inactive |  | inactive | inactive |  | inactive | inactive |  |  | inactive |  |  |  |  | 
CCCCCCCC/C=C\CCCCCCCCO | inactive | inactive | inactive | inactive | inactive | inactive | inactive | inactive | inactive | inactive | inactive |  |  |  |  |  |  | 
CC(=O)[C@H]1[C@H](C#N)C[C@H]2[C@@H]3CC=C4C[C@@H](O)CC[C@]4(C)[C@H]3CC[C@@]21C | inactive | inactive | inactive | inactive | inactive | inactive |  | inactive | inactive | inactive | inactive |  |  |  |  |  |  | 
C/C=C/C=C/C=O | inactive | inactive | inactive | inactive |  | inactive |  | inactive | inactive | inactive |  |  | inactive |  |  |  |  | 
CCOC(=O)C1=C(C)NC(C)=C(C(=O)OC)C1c1cccc(Cl)c1Cl (stereo not given) |  |  | inactive |  | inactive |  | inactive | inactive |  | inactive |  | inactive | inactive | inactive | inactive | inactive |  | 
C[C@@H]1CN(CCCn2c3ccccc3c3ccccc32)C[C@H](C)N1 | 26.6 µM (active) | 23.9 µM (active) | inactive |  |  | inactive | inactive |  | 23.9 µM (active) |  | 33.5 µM (active) |  |  |  |  |  |  | 
CCOC(=O)c1ccc(C#Cc2ccc3c(c2)C(C)(C)CCS3)nc1 | inactive | inactive | inactive | inactive | inactive | inactive | inactive |  | inactive | inactive |  |  |  |  |  |  |  | 
CC=C(Cl)Cl | inactive | inactive | inactive | inactive | inactive | inactive | inactive | inactive | inactive | inactive | inactive | inactive |  |  |  |  |  | 
C[C@@H]1CC(=O)NN=C1c1ccc(NN=C(C#N)C#N)cc1 | inactive | inactive | inactive | 2.98 µM (active) and 2.11 µM (active) | 4.22 µM (active) |  |  |  | inactive | inactive | inactive |  | inactive |  |  |  |  | 
C[C@]1(Cn2ccnn2)[C@H](C(=O)O)N2C(=O)C[C@H]2S1(=O)=O | inactive | inactive | inactive | inactive |  | inactive |  |  | inactive | inactive |  |  | inactive |  |  |  |  | 
O=C1NCCN1CCO | inactive | inactive | inactive | inactive |  | inactive | inactive | inactive | inactive | inactive | inactive |  |  |  |  |  |  | 
CC1CC(OC(=O)C(O)c2ccccc2)CC(C)(C)N1C (stereo not given) | inactive | inactive | inactive | inactive | inactive | inactive | inactive |  | inactive | inactive | inactive |  |  |  |  |  |  | 
c1cc(N(CC2CO2)CC2CO2)ccc1Cc1ccc(N(CC2CO2)CC2CO2)cc1 (stereo not given) |  | inactive | inactive | 54.5 µM (active) |  |  |  |  | inactive | inactive | inactive | 30.6 µM (active) | inactive |  |  |  |  | 
O=c1cc(-c2ccccc2)oc2ccc3ccccc3c12 | 19.5 µM (active) |  | inactive | 27.3 µM (active) |  | 24.5 µM (active) |  | inactive | 19.5 µM (active) | 24.3 µM (active) |  |  |  |  |  |  |  | 
CC[C@]1(O)C[C@H]2CN(CCc3c([nH]c4ccccc34)[C@@](C(=O)OC)(c3cc4c(cc3OC)N(C=O)[C@H]3[C@@](O)(C(=O)OC)[C@H](OC(C)=O)[C@]5(CC)C=CCN6CC[C@]43[C@@H]65)C2)C1 |  | inactive | inactive | inactive |  | inactive |  |  | inactive | inactive | 0.168 µM (active) |  | inactive |  |  |  |  | 
CCOC(=O)c1ccc(OCCN2C[C@H](O)[C@@H](O)[C@H](O)[C@H]2CO)cc1 | inactive | inactive | inactive | inactive |  | inactive | inactive | inactive | inactive | inactive |  |  |  |  |  |  |  | 
CC(C)(C)C(=O)C(=O)O | inactive | inactive | inactive | inactive | inactive | inactive | inactive | inactive | inactive | inactive | inactive | inactive |  |  |  |  |  | 
O=C(CCc1ccc(O)cc1)c1c(O)cc(O)cc1O | inactive | inactive | inactive | inactive |  | inactive | inactive |  | inactive | inactive | inactive |  | inactive | inactive | inactive | inactive | inactive | inactive
CC1(C)[C@@H](OC(=O)CCC(=O)O)CC[C@]2(C)[C@H]3C(=O)C=C4[C@@H]5C[C@@](C)(C(=O)O)CC[C@]5(C)CC[C@@]4(C)[C@]3(C)CC[C@@H]12 | inactive | inactive | inactive | inactive | inactive | inactive |  |  | inactive | inactive | inactive | inactive |  |  |  |  |  | 
CCOc1ccc(Cc2nccc3cc(OCC)c(OCC)cc23)cc1OCC | inactive | inactive | inactive |  | 7.5 µM (active) | inactive | inactive |  | inactive | inactive | inactive | inactive | inactive |  |  |  |  | 
CC/C=C1/OC(=O)c2ccccc21 | inactive | inactive | inactive | inactive | inactive |  |  |  |  | inactive | inactive |  | inactive |  |  |  |  | 
Nc1cccc2c1CN(C1CCC(=O)NC1=O)C2=O (stereo not given) | inactive | inactive | inactive | inactive | inactive |  | inactive | inactive | inactive | inactive | inactive | inactive |  |  |  |  |  | 
